Screening data (PubChem)
Most compounds without a hit are left out; they make up all but 19% or so of the library.
MARV entry inh: qHTS for inhibitors of binding or entry into cells for Marburg Virus | Marburg virus pseudotyped entry inhibition, cell reporter | Potency, µM (top dose mostly 37.8 µM), inactives show at the top dose activity change, negative = inhibition, usual class: inhibitors | hit rate 1.8% among 300,000; calls by dose curve; tested in HEK293 cells; also: potency is read from the fitted curve at half-maximal effect; % is scaled to controls: 0 for no effect and ±100 for the full control effect
Pf growth 96h: Primary qHTS for delayed death inhibitors of the malarial parasite plastid, 96 hour incubation | P. falciparum luciferase reporter growth, 96 h | Potency, µM (highest dose often 28.7 µM), for the others: top-dose activity change, negative = inhibition, most hits filed as inhibitors | hit rate 6.9% among 320,000 | AID 504834, 2011; also: potency is read from the fitted curve at half-maximal effect; % is scaled to controls: 0 for no effect and ±100 for the full control effect
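Two-generation exposure (96 h) targets delayed-death phenotype. Reporter parasites carrying integrated firefly luciferase, in red cells at 2% hematocrit and 0.05% parasitemia final, kept at 37 C, 5% CO2; luminescence loss indicates inhibition.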
CHX counter: Cycloheximide Counterscreen for Small Molecule Inhibitors of Shiga Toxin; max response, %; cell reporter, cycloheximide protein synthesis inhibition counterscreen; hit rate 12% among 300,000; in the data active = max response mostly above about 13%, no sharp cut-off; inactive = mostly below about 14%; also: read at 38.3 µM for the half of the compounds with a filed dose; 0% is about no effect
Shiga toxin inh: A qHTS for Small Molecule Inhibitors of Shiga Toxin. inhibition, % at 38.7 µM. hit rate 9.2% among 290,000. Vero cells, Shiga toxin protein synthesis inhibition reporter. AID 2315, 2010; in the data active = inhibition mostly above about 28%, no sharp cut-off; inactive = mostly below about 43%; also: 0% is about no effect
Pf growth 48h: Primary qHTS for delayed death inhibitors of the malarial parasite plastid, 48 hour incubation | P. falciparum luciferase growth in erythrocytes, 48 h | Potency, µM (top dose mostly 28.7 µM), for the others: at the highest dose activity change, negative = inhibition, usual class: inhibitors | hit rate 5.9% among 310,000 | AID 504832, 2011; also: potency is read from the fitted curve at half-maximal effect; % is scaled to controls: 0 for no effect and ±100 for the full control effect
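Firefly luciferase activity from engineered P. falciparum reports growth; inhibitors lower the luminescent signal. Cultures contained 2% hematocrit erythrocytes at 0.1% final parasitemia.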
LASV entry inh: qHTS for Inhibitors of binding or entry into cells for Lassa Virus. AID 540256, 2011. Potency, µM (series often up to 37.9 µM), without a hit: at the top dose activity change, negative = inhibition, most hits filed as inhibitors. hit rate 1.2% among 300,000. Lassa virus pseudotype entry inhibition, cell reporter; calls by dose curve; tested in HEK293 cells; also: potency is read from the fitted curve at half-maximal effect; % is scaled to controls: 0 for no effect and ±100 for the full control effect; nearly all actives have a fitted effect of over 50% in size
An asterisk follows results filed as active; ? = inconclusive; · = no result shown; + = active, no number; [ ] = dose if it differs, or a comment. Unless noted, calls follow the shape of the dose curve; as a rule, active = well fitted inhibition curve with a large enough effect; inconclusive = small, poorly fitted or top-dose-only effect, or another doubt; inactive = no such curve, though single readings can be large or run the other way.

SMILES	MARV entry inh	Pf growth 96h	CHX counter	Shiga toxin inh	Pf growth 48h	LASV entry inh
O=C(NC1CCCCC1)N1CCN(C(c2ccccc2)c2ccccc2)CC1	?	?	-1	-2	·	13µM*
COc1cc(OC)cc(C(=O)Nc2nc(-c3ccccc3)c(-c3ccccc3)o2)c1	21µM*	?	2	17	?	?
CC(C)C(OC(=O)c1ccco1)C(=O)NCc1ccco1 (configuration not stated)	12%	-15%	-2	-4	12%	17%
COc1ccc(/C=N/NC(=O)c2cccc(Br)c2)cc1CSc1ccccn1	?	?	15	29	17%	-15%
O=C(CN1CCN(C2CCCCC2)C(=O)C1=O)Nc1ccc(Cl)cc1	·	·	·	·	·	10%[46.1 µM]
O=C(N/N=C/c1cccnc1)C12CC3CC(CC(C3)C1)C2	?	3%	6	2	?	16%[46.1 µM]
CCC(=O)N1CCN(c2ccc(NC(=O)c3ccc([N+](=O)[O-])o3)cc2)CC1	-37%[46.1 µM]	417%	21*	33*	10µM*	?
C[C@]12CC[C@@H]3c4cc(O)c(O)cc4CC[C@H]3[C@@H]1CC[C@@H]2O	·	·	2	25	·	·
CC(=O)c1cccc(NC(=S)NC(=O)c2cccc(Cl)c2)c1	?	-2%	30*	+	151%	-6%
CCOc1ccc(C(=O)NCC2CCCO2)cc1 (configuration not stated)	?	·	38*	117*	71%	?
CCO[C@@H]1OC(C(=O)N2CCN(Cc3ccc4c(c3)OCO4)CC2)=C[C@H](c2coc3ccccc3c2=O)[C@H]1CCCO	·	?	-2	1	?	·
CCCn1c(C(C)C)n[nH]c1=S	14%[46.1 µM]	15%	-4	-6	8%	27%[46.1 µM]
CCCn1c2ccccc2c2nnc(SC(CC)C(=O)Nc3cc(C)on3)nc21 (configuration not stated)	13µM*	8%	-5	-4	?	?
COc1cc(OC)cc(-c2c(-c3cccs3)c3cc(-c4ccc5c(c4)OCO5)ccc3n2C)c1	·	-2%	·	·	6%	·
O=c1[nH]c(C2CCN(S(=O)(=O)Cc3ccccc3)CC2)nc2c1nnn2Cc1ccccc1	-4%[46.1 µM]	13%	0	-9	9.3µM*	-17%
c1ccc(CNCC2COc3ccccc3O2)cc1 (configuration not stated)	?	71%	2	49*	13%	2%
O=C(Nc1cccc(C(F)(F)F)c1)c1cc(-c2ccco2)on1	2%[46.1 µM]	-15%	8	15	35%	1%[46.1 µM]
O=C(Nc1ccc(N2CCN(C(=O)c3ccc(Cl)cc3)CC2)cc1)c1ccc([N+](=O)[O-])o1	?	?	6	11	3.3µM*	-29%[46.1 µM]
CCC(=Cc1ccccc1O)c1ccncc1	-18%[46.1 µM]	·	·	·	·	-24%[46.1 µM]
CCCCN1C(=O)c2ccc(C(=O)Nc3cccc(C)c3C)cc2C1=O	2%	-29%	-3	4	·	13%
C=C(C)CN=C1NN=C(c2cc(C)n(-c3ccc(C)cc3)c2C)CS1	-4%	?	5	-1	?	?
COc1ccc(N2CCN(CCCNC(=O)Nc3ccccc3)CC2)cc1	1%[46.1 µM]	-1%	3	32	·	16%[46.1 µM]
CCOCCCNC(=O)c1ccc(Br)cc1	3%	106%	26*	57	46%	?
CCN=c1scc(C)n1/N=C/c1cc(Br)c(O)c(Br)c1	?	?	20	32*	?	?
COc1ccccc1-c1nnc(NC(C)=O)s1	-9%	7.4µM*	38*	49*	196%	-26%
COc1ccc(Cc2nnc(NC(=O)Nc3ccc(C)cc3)s2)cc1OC	·	-2%	15*	43*	-2%[0.00184 µM]	·
C/C(N)=C(/C#N)C(=O)COC(=O)c1ccc(C)c(S(=O)(=O)N2CCCCC2)c1	-10%[46.1 µM]	?	10	8	·	-5%
